# RE007 growth inh = less growth of the S. pombe RE007 Vpr strain. S. pombe RE007 Vpr strain, BacTiter-Glo ATP luminescence, 24 h. Potency, µM (highest dose often 92.2 µM), inactives show at the highest dose activity change, negative = less growth, actives largely listed as inhibitors. actives 0.21% (n = 360,000); active = well fitted falling curve with a large enough effect; inconclusive = small, poorly fitted or top-dose-only effect; inactive = no such curve, though single readings can be large or run the other way; note: potency is the fitted concentration of half-maximal effect; % is set by controls: 0 for no effect and ±100 for the full control effect; nearly all actives have a fitted effect of over 50% in size
#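 Fission yeast strain RE007, carrying one chromosomally integrated HIV-1 vpr copy, was seeded at OD 0.01 in PMG+AL medium with 23 nL pinned compound. After 24 h at 30 °C and 99% humidity, viability was read by BacTiter-Glo luminescence.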
# CHX counter = counter-screen hit for Shiga toxin inhibitors, cycloheximide | actives 12% (n = 300,000) | max response, % | cell reporter, cycloheximide protein synthesis inhibition counterscreen; in the data active = max response mostly above about 13%, no sharp cut-off; inactive = mostly below about 14%; note: read at 38.3 µM for the half of the compounds with a filed dose; 0% is about no effect
# Shiga toxin inh = inhibitors of Shiga toxin in Vero cells; Vero cells, Shiga toxin protein synthesis inhibition reporter; inhibition, % at 38.7 µM; actives 9.2% (n = 290,000); AID 2315; in the data active = inhibition mostly above about 28%, no sharp cut-off; inactive = mostly below about 43%; note: 0% is about no effect
# Giardia FBPA inh = inhibitors of Giardia lamblia fructose-1,6-bisphosphate aldolase | actives 0.71% (n = 290,000) | A8B2U2 | purified Giardia FBPA | Potency, µM (doses to about 59.6 µM), for the others: at the top dose activity, negative = inhibition, actives largely listed as inhibitors | AID 2451; note: potency is the fitted concentration of half-maximal effect; % is set by controls: 0 for no effect and ±100 for the full control effect; nearly all actives have a fitted effect of over 55% in size
# Target sequence (A8B2U2 whole entry, looked up): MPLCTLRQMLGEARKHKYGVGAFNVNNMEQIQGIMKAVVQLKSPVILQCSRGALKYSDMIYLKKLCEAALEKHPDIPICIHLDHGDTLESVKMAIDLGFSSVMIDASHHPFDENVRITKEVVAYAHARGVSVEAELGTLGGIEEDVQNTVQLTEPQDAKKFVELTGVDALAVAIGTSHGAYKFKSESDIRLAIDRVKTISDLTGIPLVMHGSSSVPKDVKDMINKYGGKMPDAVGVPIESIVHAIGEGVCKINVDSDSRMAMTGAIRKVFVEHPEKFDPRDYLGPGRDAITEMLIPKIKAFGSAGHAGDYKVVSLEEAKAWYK
#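 Giardia FBPA (40 nM reagent) was preincubated 10 min at RT with compound (up to 57.5 uM final), then substrate plus GAPDH/TPI/NAD/arsenate coupling system with diaphorase/resazurin was added; resorufin fluorescence (525/598 nm) was read after 20 min.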
# TbPYK inhibitor = inhibitors of Trypanosoma brucei pyruvate kinase. actives 0.12% (n = 410,000). Potency, µM (top dose mostly 76.8 µM), without a hit: at the highest dose activity, negative = inhibition, hits mostly inhibitors. TbPYK enzyme, Kinase-Glo Plus ATP luminescence, 45 min; note: potency is the fitted concentration of half-maximal effect; % is set by controls: 0 for no effect and ±100 for the full control effect; nearly all actives have a fitted effect of over 50% in size
#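 ADP (130 uM final) triggers the TbPYK reaction after compound addition; incubation is 45 min at room temperature. Kinase-Glo Plus is then added and luminescence imaged. Normalized data are fitted to concentration-effect curves.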
# LmPK inh = blocks Leishmania mexicana pyruvate kinase activity; Potency, µM (top dose mostly 57.5 µM), without a hit: at the highest dose activity change, negative = inhibition, usual class: inhibitors; Q27686; purified LmPK, Kinase-Glo ATP luminescence, 1 h; actives 0.37% (n = 290,000); AID 1721; note: potency is the fitted concentration of half-maximal effect; % is set by controls: 0 for no effect and ±100 for the full control effect
#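 Pyruvate kinase activity monitored as ATP production (luciferase luminescence). Conditions: 0.1 nM enzyme, 0.5 mM PEP, 0.1 mM ADP, 1 h, RT; normalized against uninhibited and no-enzyme wells.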
# Active calls of the source: *; ? = inconclusive; . = not tested or not shown; + = active, no number; [ ] = remark or other dose. The sample as a whole holds a higher share of hits than the screen did. Unless noted, calls come from the whole dose curve; as a rule, active = well fitted curve in the direction sought with a large enough effect; inconclusive = small, poorly fitted or top-dose-only effect, or another doubt; inactive = no such curve, though single readings can be large; an effect the other way counts as inactive or inconclusive.
SMILES,RE007 growth inh,CHX counter,Shiga toxin inh,Giardia FBPA inh,TbPYK inhibitor,LmPK inh
C[C@]12c3[nH]c4ccccc4c3CCN1C(=O)C(CC(=O)NCC13CC4CC(CC(C4)C1)C3)C[C@@H]2C(=O)N1CCCCC1 (stereo not given in full),9%,.,.,.,-3%,.
CCc1ccc(C(=O)Nn2c(C)nc3ccccc3c2=O)cc1,25%,7,15,8%,3%,6%
Cc1nc2cc(-c3cccs3)[nH]n2c(=O)c1C,-18%,.,.,.,-3%,.
Cn1cc(Br)c(C(=O)Nc2c(F)c(F)c(F)c(F)c2F)n1,-7%,-4,-4,-1%,-10%,-5%
O=C(N=Nc1c(O)n(Cc2ccccc2)c2ccccc12)c1ccc(O)cc1,.,64*,60*,-10%,-4%,-4%
CCCOc1ccc(C(=O)Nc2ccc(Cl)c(-c3nc4ncccc4o3)c2)cc1,.,.,.,.,-14%,.
CC(C)Cn1c(N)c(C(=O)CSc2nnc(-c3ccco3)n2C)c(=O)n(C)c1=O,-4%,.,.,.,-2%,.
O=C(COCc1cc(-c2cccs2)on1)Nc1cccc(Cl)c1Cl,.,.,.,.,0%,.
Cc1cc(-c2nc3ccccc3o2)c2ccccc2n1,-12%,-3,13,-1%,-8%,-1%
COc1ccc2cc3cc(C(=O)Nc4ccc5c(c4)OCO5)oc3nc2c1,-11%,9,-4,3%,3%,3%
CCCCCn1c(C(C)NC(=O)c2ccccc2)nc2ccccc21 (stereo not given),.,.,.,.,6%,.
Cc1nn(CCCC(=O)NCc2cccc(Cl)c2)c(=O)c2c1sc1ccccc12,.,.,.,.,-8%,.
COc1ccc(OCC(=O)NCCC2=CCCCC2)c([N+](=O)[O-])c1,10%,5,-5,-11%,-15%,4%
CCC(=O)N1CCc2cc(S(=O)(=O)NC(C(=O)NCc3ccc(OC)cc3)C(C)C)ccc21 (stereo not given),.,.,.,.,2%,.
CC(=O)N(C)c1ccc(NC(=O)c2ccco2)cc1,-19%,30*,152*,-11%,2%,-19%
COc1cccc(-c2cc(C(=O)NC3CCCCC3)no2)c1,-9%,20,81*,10%,1%,-5%
O=C(NC(=S)Nc1ccc2c(c1)OCCO2)c1cccc(Br)c1,-6%,74*,74*,0%,-9%,-3%
Cc1ccc(OCc2nnc(-c3ccc(Cl)cc3)o2)cc1,-17%,.,.,.,-2%,.
CC(=O)c1ccc2oc3ccccc3c(=O)c2c1,0%,15,17*,-4%,-4%,-3%
CC(C)c1cc(CNC(=O)CCc2nnc(CCCc3ccccc3)o2)on1,3%,30*,58*,2%,-1%,5%
CCN(CC)S(=O)(=O)c1cccc(C(=O)N[C@H](C(=O)Nc2nc3ccc(F)cc3s2)C(C)C)c1,-13%,40*,104*,0%,-5%,3%
CCOC(=O)c1ccc2[nH]c3c(c2c1)CCCC3C(=O)OCC (stereo not given),-9%,4,20,1%,-10%,0%
Cc1ccc(N=Cc2cc(Br)cc(Cl)c2O)cc1,?,-1,-3,-6%,-5%,-3%
COc1cccc(NC(=O)c2ccc(-c3ccc([N+](=O)[O-])cc3)o2)c1,-13%,18*,70*,-6%,0%,-8%
Fc1ccc(CCNCc2ccccc2Cl)cc1,-6%,22*,24,-9%,-1%,3%
SMILES,RE007 growth inh,CHX counter,Shiga toxin inh,Giardia FBPA inh,TbPYK inhibitor,LmPK inh
Cc1nc(-c2ccc(NC(=O)/C=C\C(=O)O)cc2)cs1,-8%,18*,50*,10%,?,-2%
O=C(COC(=O)COc1ccccc1)Nc1ncc([N+](=O)[O-])s1,2%,.,.,.,-5%,.
CCOc1ccccc1Nc1nc(-c2cccnc2)cs1,-3%,-1,-3,16%,-11%,2%
COc1ccccc1C(=O)NC(=S)N1CCc2ccccc21,-12%,3,7,-18%,-5%,3%
Cc1cc(C)c(C(=O)CC(=O)c2ccccc2Cl)c(O)c1,?,22*,22,-5%,8%,7%
CCN(CC)CCN(C(=O)c1ccc2c(c1)CCCC2)c1nc2ccc(C)cc2s1,-12%,20*,32,-26%,-22%,1%
COc1ccc(CNC(=O)CCC(=O)N2CCSc3ccccc32)cc1,.,.,.,.,-4%,.
CCc1cc2c(=O)n(-c3ccc(C)cc3)cnc2s1,-9%,53*,74*,-1%,7%,8%
Cc1cc(-c2ccccc2)nc(N/N=C/c2ccccc2)n1,?,32*,55*,-8%,-13%,1%
CCCCNC(=O)N(C)c1nc2ccccc2s1,-16%,50*,68*,-5%,-3%,-1%
O=C(c1cc(-c2ccc(O)cc2)on1)N1CCN(c2ccc(F)cc2)CC1,6%,7,5,-3%,-4%,-1%
COc1ccccc1N1CCN(C2CCCCC2NS(=O)(=O)c2ccccc2)CC1 (stereo not given),-4%,-3,-2,1%,0%,2%
COc1ccc(CCNC(=O)c2c[nH]n3c(=O)c(Cc4ccccc4Cl)c(C)nc23)cc1OC,.,.,.,.,-7%,.
c1cncc(Nc2nc(-c3ccncc3)cs2)c1,7%,1,-5,4%,0%,1%
O=C(C1CC1)N(Cc1ccco1)c1nc(-c2ccccc2)cs1,-11%,8.3*,5,-9%,-3%,-11%
Cc1ccc2nc(NC(=O)c3ccc(OCC4CCCO4)cc3)sc2c1 (stereo not given),-24%,46*,92*,15%,1%,0%
COc1ccc(N(CN2C(=O)c3ccccc3C2=O)C(=O)COc2ccc(Cl)cc2Cl)cc1,-6%,0,-2,2%,4%,3%
CS(=O)c1ccccc1-c1nc(-c2cccc(Cl)c2)no1 (stereo not given),-17%,53*,36,0%,-7%,2%
COc1cccc(OCCNc2cc(Cl)ccc2[N+](=O)[O-])c1,-5%,42*,73*,-7%,-2%,3%
C#CCSc1nnc(-c2sc(-c3ccccc3)nc2C)n1C,2%,18*,18,-1%,-22%,5%
CCN1C/C(=C/c2ccc(OC)c(O)c2)C(=O)/C(=C/c2ccc(OC)c(O)c2)C1,12%,-4,-24,-12%,0%,2%
CCCCC(=O)OCc1nc(N)nc(Nc2ccccc2C)n1,-6%,58*,+,2%,-4%,1%
COc1ccc(C(=O)COc2ccccc2C(N)=O)cc1,12%,3,19,4%,1%,0%
Cc1cc(-c2c(C)[nH]n(-c3ccc(Cl)cc3)c2=O)n[nH]1,-20%,27*,30,-19%,-5%,-5%
Cc1ccc(Nc2nc(Cl)nc(NC(C)(C)C)n2)cc1,-11%,54*,60*,1%,0%,5%
COc1ccc(COC(=O)c2ccc(Br)c(S(=O)(=O)N3CCOCC3)c2)cc1F,-4%,.,.,.,9%,.

# Source: PubChem
